# Test results reported in the supplement of paper PMC8728848.
# Many of the other results were omitted from the sample, so the strongest signals are more common in it than they were.
# Assays:
# Assay in all cases: glycan array binding signal (z-score within array); higher = stronger binding
# Conditions in all cases: glycan notation: IUPAC condensed, linker removed
# Fuc(a1-2)Gal(b1-3)GalNAc = target: Fuc(a1-2)Gal(b1-3)GalNAc
# Procedure, shortened: (§1)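 Arrays were curated from the Consortium for Functional Glycomics database, 3228 in total, and kept only where the protein sequence was available. Binding is expressed as a within-array Z-score. This score was averaged across arrays of the same protein sequence at different concentrations or buffers and across linkers, and negative values can be read as non-binding.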
# [1] = target: Fuc(a1-2)[Gal(a1-3)]Gal(b1-4)[Fuc(a1-3)]Glc
# Procedure, shortened: as §1
# [2] = target: Fuc(a1-2)[GalNAc(a1-3)]Gal(b1-4)GlcNAc(b1-2)Man(a1-3)[Fuc(a1-2)[GalNAc(a1-3)]Gal(b1-4)GlcNAc(b1-2)Man(a1-6)]Man(b1-4)GlcNAc(b1-4)[Fuc(a1-6)]GlcNAc
# Procedure, shortened: as §1
# [3] = target: Fuc(a1-2)[GalNAc(a1-3)]Gal(b1-4)GlcNAc(b1-3)Gal(b1-4)GlcNAc(b1-3)Gal(b1-4)GlcNAc
# Procedure, shortened: as §1
# [4] = target: Fuc(a1-2)[GalNAc(a1-3)]Gal(b1-4)[Fuc(a1-3)]GlcNAc
# Procedure, shortened: as §1
# Gal(a1-3)Gal(b1-3)GlcNAc = target: Gal(a1-3)Gal(b1-3)GlcNAc
# Procedure, shortened: as §1
# [5] = target: Gal(a1-3)Gal(b1-3)GlcNAc(b1-2)Man
# Procedure, shortened: as §1
# Gal(a1-3)Gal(b1-4)Glc = target: Gal(a1-3)Gal(b1-4)Glc
# Procedure, shortened: as §1
# [6] = target: Gal(a1-3)Gal(b1-4)GlcNAc(b1-2)Man
# Procedure, shortened: as §1
# [7] = target: Gal(a1-3)[Gal(a1-4)]Gal(b1-4)GlcNAc
# Procedure, shortened: as §1
# Gal(b1-3)Gal = target: Gal(b1-3)Gal
# Procedure, shortened: as §1
# Gal(b1-3)GlcNAc(b1-2)Man = target: Gal(b1-3)GlcNAc(b1-2)Man
# Procedure, shortened: as §1
# [8] = target: Gal(b1-3)GlcNAc(b1-2)Man(a1-3)[Gal(b1-3)GlcNAc(b1-2)Man(a1-6)]Man(b1-4)GlcNAc(b1-4)[Fuc(a1-6)]GlcNAc
# Procedure, shortened: as §1
# [9] = target: Gal(b1-3)GlcNAc(b1-3)Gal(b1-3)GlcNAc
# Procedure, shortened: as §1
# [10] = target: Gal(b1-3)GlcNAc(b1-3)Gal(b1-4)GlcNAc(b1-6)[Gal(b1-3)GlcNAc(b1-3)]Gal(b1-4)Glc
# Procedure, shortened: as §1
# [11] = target: Gal(b1-3)[Fuc(a1-4)]GlcNAc(b1-2)Man
# Procedure, shortened: as §1
# [12] = target: Gal(b1-4)GlcNAc(b1-2)Man(a1-3)[GlcNAc(b1-2)Man(a1-6)]Man(b1-4)GlcNAc(b1-4)GlcNAc
# Procedure, shortened: as §1
# [13] = target: Gal(b1-4)GlcNAc(b1-2)Man(a1-3)[Man(a1-6)]Man(b1-4)GlcNAc(b1-4)GlcNAc
# Procedure, shortened: as §1
# [14] = target: Gal(b1-4)GlcNAc(b1-2)Man(a1-6)[GlcNAc(b1-2)Man(a1-3)]Man(b1-4)GlcNAc(b1-4)GlcNAc
# Procedure, shortened: as §1
# [15] = target: Gal(b1-4)GlcNAc(b1-3)Gal(b1-4)GlcNAc(b1-3)Gal(b1-4)GlcNAc(b1-3)Gal(b1-4)GlcNAc(b1-3)Gal(b1-4)GlcNAc(b1-2)Man(a1-3)[Gal(b1-4)GlcNAc(b1-3)Gal(b1-4)GlcNAc(b1-3)Gal(b1-4)GlcNAc(b1-3)Gal(b1-4)GlcNAc(b1-3)Gal(b1-4)GlcNAc(b1-2)Man(a1-6)]Man(b1-4)GlcNAc(b1-4)[Fuc(a1-6)]GlcNAc
# Procedure, shortened: as §1
# [16] = target: Gal(b1-4)GlcNAc(b1-3)Gal(b1-4)GlcNAc(b1-3)[Gal(b1-4)GlcNAc(b1-3)Gal(b1-4)GlcNAc(b1-6)]GalNAc
# Procedure, shortened: as §1
# [17] = target: Gal(b1-4)GlcNAc(b1-3)Gal(b1-4)[Fuc(a1-3)]GlcNAc(b1-3)Gal(b1-4)[Fuc(a1-3)]GlcNAc
# Procedure, shortened: as §1
# [18] = target: Gal(b1-4)GlcNAc(b1-6)Gal(b1-4)GlcNAc
# Procedure, shortened: as §1
# [19] = target: Gal(b1-4)GlcNAc(b1-6)GalNAc
# Procedure, shortened: as §1
# Gal6P(b1-4)GlcNAc = target: Gal6P(b1-4)GlcNAc
# Procedure, shortened: as §1
# [20] = target: GalNAc(b1-3)Gal(a1-6)Gal(b1-4)Glc
# Procedure, shortened: as §1
# [21] = target: GalNAc3S(b1-4)[Fuc(a1-3)]GlcNAc
# Procedure, shortened: as §1
# GalNAc4S6S(b1-4)GlcNAc = target: GalNAc4S6S(b1-4)GlcNAc
# Procedure, shortened: as §1
# [22] = target: GlcNAc(b1-2)[GlcNAc(b1-4)]Man(a1-3)[GlcNAc(b1-2)Man(a1-6)]Man(b1-4)GlcNAc(b1-4)GlcNAc
# Procedure, shortened: as §1
# [23] = target: GlcNAc(b1-3)Gal(b1-4)GlcNAc(b1-3)Gal(b1-4)GlcNAc(b1-3)Gal(b1-4)GlcNAc(b1-2)Man(a1-3)[GlcNAc(b1-3)Gal(b1-4)GlcNAc(b1-3)Gal(b1-4)GlcNAc(b1-3)Gal(b1-4)GlcNAc(b1-2)Man(a1-6)]Man(b1-4)GlcNAc(b1-4)GlcNAc
# Procedure, shortened: as §1
binder,measurement,setting,value
Si Bti9 1b-V5-his (Solanum lycopersicum) (protein) MQCNRGCDLALASFYVWRGSNLTLISEMFSTSIADIVSYNNRDNIPNQDSVIAGTRINIPFRCDCLNDGEVLGHAFPYRVKSGDTYDLVARNYSDLTTAQWMMKFNSYPENNIPNTVNLSVVVNCSCGNSDVSKDFGLFVTYPVRAEDNLTSVASAANVSEDIIRRYNPAAVSILDIGQGIIYIPGRDRNGNFPPLPTSTDGLSGGAKKGGRADPAFLYKVVINSKLEGKPIPNPLLGLDSTRTGHHHHHH,glycan array binding signal (z-score),Fuc(a1-2)Gal(b1-3)GalNAc,-0.261
same,glycan array binding signal (z-score),[1],-0.298
same,glycan array binding signal (z-score),[2],0.032
same,glycan array binding signal (z-score),[3],0.217
same,glycan array binding signal (z-score),[4],-0.245
same,glycan array binding signal (z-score),Gal(a1-3)Gal(b1-3)GlcNAc,11.5
same,glycan array binding signal (z-score),[5],6.21
same,glycan array binding signal (z-score),Gal(a1-3)Gal(b1-4)Glc,-0.169
same,glycan array binding signal (z-score),[6],-0.206
same,glycan array binding signal (z-score),[7],2.94
same,glycan array binding signal (z-score),Gal(b1-3)Gal,-0.313
same,glycan array binding signal (z-score),Gal(b1-3)GlcNAc(b1-2)Man,-0.032
same,glycan array binding signal (z-score),[8],-0.076
same,glycan array binding signal (z-score),[9],0.11
same,glycan array binding signal (z-score),[10],-0.125
same,glycan array binding signal (z-score),[11],1.83
same,glycan array binding signal (z-score),[12],-0.243
same,glycan array binding signal (z-score),[13],-0.294
same,glycan array binding signal (z-score),[14],-0.277
same,glycan array binding signal (z-score),[15],-0.258
same,glycan array binding signal (z-score),[16],0.207
same,glycan array binding signal (z-score),[17],-0.264
same,glycan array binding signal (z-score),[18],-0.272
same,glycan array binding signal (z-score),[19],2.79
same,glycan array binding signal (z-score),Gal6P(b1-4)GlcNAc,-0.317
same,glycan array binding signal (z-score),[20],-0.348
same,glycan array binding signal (z-score),[21],4.72
same,glycan array binding signal (z-score),GalNAc4S6S(b1-4)GlcNAc,-0.18
same,glycan array binding signal (z-score),[22],-0.289
same,glycan array binding signal (z-score),[23],3.41
